From the supplement of paper PMC3334620
In all, about 33,000 sequences were measured (“E-score (-0.5 to 0.5)”: median about -0.041, highest 2% from about 0.37 on). What follows is part of a selection rich in the highest values, with near analogues and random picks from the rest.

Biological target: T1, Ecm22 (UniProt Q05958)
T1 sequence: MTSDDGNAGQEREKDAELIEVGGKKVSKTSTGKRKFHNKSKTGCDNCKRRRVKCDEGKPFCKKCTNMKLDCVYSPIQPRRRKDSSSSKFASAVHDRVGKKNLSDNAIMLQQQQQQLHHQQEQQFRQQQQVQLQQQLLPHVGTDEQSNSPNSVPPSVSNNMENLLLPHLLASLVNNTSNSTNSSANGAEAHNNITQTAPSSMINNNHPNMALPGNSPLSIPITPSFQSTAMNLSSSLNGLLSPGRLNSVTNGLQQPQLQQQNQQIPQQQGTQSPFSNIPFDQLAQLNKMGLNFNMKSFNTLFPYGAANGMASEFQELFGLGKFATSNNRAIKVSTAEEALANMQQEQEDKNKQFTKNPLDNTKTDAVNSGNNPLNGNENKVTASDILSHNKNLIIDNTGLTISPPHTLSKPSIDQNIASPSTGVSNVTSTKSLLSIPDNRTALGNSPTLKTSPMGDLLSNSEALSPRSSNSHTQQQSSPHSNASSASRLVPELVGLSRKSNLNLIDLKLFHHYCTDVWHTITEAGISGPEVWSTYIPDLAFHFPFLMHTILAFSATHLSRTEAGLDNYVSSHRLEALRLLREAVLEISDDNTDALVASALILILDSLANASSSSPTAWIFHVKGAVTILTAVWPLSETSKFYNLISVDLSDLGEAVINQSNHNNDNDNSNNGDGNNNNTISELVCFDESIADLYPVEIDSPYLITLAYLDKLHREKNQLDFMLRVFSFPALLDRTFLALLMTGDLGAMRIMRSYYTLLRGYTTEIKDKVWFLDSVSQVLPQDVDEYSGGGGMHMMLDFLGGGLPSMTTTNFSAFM
Test: PBM E-score (8-mer binding enrichment) (E-score (-0.5 to 0.5)); higher = stronger / more preferred TF binding
Details: protein concentration: 200 nM; construct: GST-full length
Method in brief: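 For each ungapped eight-base word taken together with its reverse complement, the Universal PBM Analysis Suite assigned an E-score. Binding data came from GST-tagged yeast transcription factors, applied at about 100-200 nM, on universal all-10-mer Agilent arrays made double-stranded by primer extension. Fluorescent anti-GST marked bound protein, and scans were normalised with masliner.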

Row | Sequence | PBM E-score
1 | ACGAACAT | 0.386
2 | ACGAGCTA | 0.39
3 | AACGAATC | 0.387
4 | TGAACGCA | 0.0733
5 | CGAACGAA | 0.393
6 | ACGAGAGA | 0.353
7 | GTAACCGA | 0.332
8 | GGGTACGA | 0.491
9 | CATTAGGG | -0.168
10 | CACGAGGG | 0.189
11 | CTCTACGC | 0.00503
12 | CGCCCGAA | 0.0388
13 | AGCTCGTC | 0.0121
14 | TCGTACGA | 0.469
15 | AATTTTGA | 0.0335
16 | AAATAGCT | -0.0997
17 | CCTACAGC | -0.318
18 | GGCACAAA | -0.134
19 | GGTACACA | -0.126
20 | AATATACT | -0.0273
21 | TGCAGCCA | -0.171
22 | AAACGAGG | 0.476
23 | AGCGGGTG | -0.186
24 | GTATGAAC | 0.234

Row | Sequence | PBM E-score
25 | GCTCGCTA | 0.31
26 | AACCAATT | -0.233
27 | ACTTCGAG | -0.105
28 | CCTAACAC | 0.0728
29 | TGCACAAA | -0.22
30 | ACATCTAT | 0.0869
31 | AAAGCTCT | -0.258
32 | ACGAAACT | 0.369
33 | TCCAATCA | -0.115
34 | AACGACCA | 0.424
35 | GTTAACTA | 0.106
36 | GTAGGTCA | -0.0922
37 | AACGTTCA | 0.0914
38 | ACCGTTCT | 0.135
39 | CGTCGTTA | 0.374
40 | AGTCGTAG | 0.304
41 | GCGTATCA | 0.114
42 | GCGGTATA | -0.0371
43 | CTTTACCA | -0.226
44 | AAGGTGTA | -0.0872
45 | ACGAGAGT | 0.328
46 | ACCGATTG | 0.115
47 | GGTAAACA | 0.129
48 | ACGACAAT | 0.368

Row | Sequence | PBM E-score
49 | CCACCGTA | 0.34
50 | CCCTGGAC | -0.193
51 | AGTACTAT | 0.0505
52 | ATTCGTCC | 0.0925
53 | CCGAGTAA | 0.256
54 | CGCGCAAA | 0.188
55 | ATCGCATA | 0.289
56 | CTAACGAG | 0.331
57 | ACTCGTGC | 0.0518
58 | CATAAACG | 0.437
59 | CGTCGTAC | 0.486
60 | GCCGTTAA | 0.24
61 | GCTTACAA | -0.144
62 | AACTCGTG | 0.228
63 | AGTTTAAC | 0.09
64 | ACGAGCGA | 0.409
65 | ACGCCAGG | 0.0457
66 | CTCGCATA | 0.376
67 | GCGAACAC | 0.0536
68 | TGTAAACA | -0.0145
69 | GTTACACA | -0.0371
70 | CCTTTTCC | 0.055
71 | AACGATGT | 0.396
72 | AGGTCAGA | -0.204

Row | Sequence | PBM E-score
73 | GCGAGTAA | 0.114
74 | ACGACGGC | 0.37
75 | ACTAAACG | 0.457
76 | GCTCGTCC | -0.109
77 | ATAAACGA | 0.484
78 | CAAGTGCA | -0.24
79 | TAGTACAA | 0.0161
80 | ACCTTTCA | -0.0376
81 | GCGCGACC | 0.173
82 | AGTCGTAT | 0.46
83 | GGGTCGGA | 0.135
84 | AGCAACAT | -0.112
85 | CTGTTCCA | -0.186
86 | GCGTGGGA | 0.0285
87 | CATCGTGC | 0.164
88 | AAGAGTTC | 0.00406
89 | GGCTGAAA | -0.0667
90 | CCCTCTCC | -0.358
91 | ACGTATAC | 0.381
92 | CGGTCGTC | -0.0294
93 | ATGTACGA | 0.477
94 | AGTAAAGA | -0.225
95 | CACGGACG | -0.0335
96 | AGGTCGGC | -0.138

Row | Sequence | PBM E-score
97 | CAGTCGGA | -0.067
98 | GTAAACAA | 0.279
99 | AACCTAGC | -0.09
100 | CCGACGCA | 0.00712
101 | AAACGGCC | 0.29
102 | ACTTCACG | -0.0496
103 | GCCGTTTA | 0.421
104 | ACTCGTTA | 0.348
105 | ACGAACGG | 0.392
106 | CGTGGATC | -0.0292
107 | GACGAATC | 0.106
108 | ATATCAAC | -0.103
109 | CACTCGTA | 0.458
110 | ATAATTAT | 0.311
111 | CCGCTATC | 0.0478
112 | TAGTGGCA | -0.179
113 | GATACGGA | 0.285
114 | CCCCGTAG | 0.0215
115 | CCTTAGCA | -0.287
116 | AGTTACGG | 0.138
117 | ACCGCAGC | -0.0492
118 | ATCTTTGA | -0.00074
119 | ATTCTATA | -0.00057
120 | AAGCCCAG | -0.109

Row | Sequence | PBM E-score
121 | CCCTCGTC | 0.119
122 | CGAACGAC | 0.389
123 | GTGAACGA | 0.426
124 | CCCCCGAG | -0.231
125 | ATGAAGGC | -0.102
126 | GGCGTAAA | 0.159
127 | GACGACAA | 0.155
128 | GCGTATAC | 0.406
129 | GATACAAA | 0.163
130 | CTCGACCA | -0.0786
131 | AATGTGCT | 0.00418
132 | ACCGTGCG | 0.161
133 | CACGACAC | 0.147
134 | CATCGTCA | -0.0402
135 | CGTACAAG | 0.416
136 | AAACGAAG | 0.457
137 | GGACTGGA | -0.323
138 | CATTCGTC | 0.112
139 | GAAGTCCC | -0.172
140 | ATGAGATG | -0.227
141 | TCATCGGA | -0.0141
142 | CATACAAA | -0.0105
143 | GTCGCTTA | 0.37
